# According to PubChem BioAssay AID430 (Sanford-Burnham Center for Chemical Genomics, 2006):
# Among all 63,000 compounds or so, about 1,100 (1.7%) were called active. This excerpt belongs to a sample that is enriched for actives. Results with a measured potency or affinity are listed apart. A number with no mark means an inactive call. Cut-off read from the data, not from the text of the source: active = cytotoxicity above about 50%; inactive = the rest.
# Experiment: HPDE-C7 pancreatic duct cell viability loss – fluorescence, HTS (AID 430);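 note: cells exposed to compound for 48 hours before viability readout; 0% = vehicle and 100% = reference cytotoxic drug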
# Details: HPDE-C7 pancreatic duct cells viability, at 10 µM, stronger effect = higher value
row,SMILES,cytotoxicity
1,CCOc1ccc(-c2noc(=O)[nH]2)cc1,0.9%
2,O=C(NCc1ccco1)C(c1ccncc1)N(CCC1=CCCCC1)C(=O)Cn1nnc2ccccc21 (centres undefined),1.6%
3,C=CCOC(=O)C1=C(C)OC(N)=C(C#N)C1c1ccccc1F (centres undefined),6.1%
4,COc1cc(NC(=O)c2c(F)c(F)c(F)c(F)c2F)c(OC)cc1Cl,55.4% (active)
5,CC(C)(C)c1ccccc1OCC(=O)NCCC(=O)O,-12.2%
6,Cc1noc(C)c1S(=O)(=O)N(CC(=O)N1CCn2c1nc1ccccc12)c1ccc(C(C)C)cc1,8.7%
7,Nc1nc(-c2ccccc2)cc(C(F)(F)F)n1,-0.7%
8,Cc1nn(Cc2ccc(Cl)c(Cl)c2)c(C)c1NC(=O)c1cc(-c2ccc3c(c2)OCO3)on1,54.7% (active)
9,Cc1ccc2nc(NCCO)nc(-c3ccccc3)c2c1,16.6%
10,O=C(c1cc(-c2ccc3c(c2)OCO3)on1)N1CCN(c2ccccc2)CC1,20.6%
11,O=C(Nc1c(F)cc(F)cc1Br)c1cc(-c2ccco2)on1,58.5% (active)
12,Cc1ccccc1OCC(O)Cn1c(N2CCN(c3ccccc3)CC2)nc2c1c(=O)[nH]c(=O)n2C (centres undefined),82.9% (active)
13,CC1=C(C(N)=O)C(c2ccccn2)n2nc(-c3ccccc3Cl)nc2N1 (centres undefined),13.8%
14,CCCc1nn(C)c2c1C(c1cccnc1)C(C#N)=C(N)O2 (centres undefined),3.9%
15,Cc1cc(=O)n2c3c(sc2n1)C(=O)N(Cc1ccccc1)C3=O,3.8%
16,COc1cc(Br)cc(CN2CCN(C=O)CC2)c1O,-1.6%
17,CN(Cc1cnn(C)c1)C(=O)c1cc2ccccc2oc1=O,-0.7%
18,COc1cc(S(=O)(=O)N2CCC(N3CCCCC3)CC2)ccc1-n1cnnn1,9.2%
19,CCOC(=O)C1=C(C)N=C2SC(C)C(=O)N2C1/C=C/c1ccccc1OC (centres undefined),-8.3%
20,C=CCN(CC=C)S(=O)(=O)c1ccc2nsnc2c1,-6.7%
21,CCC(C)(C)n1nnnc1C(c1cc2cc(OC)ccc2[nH]c1=O)N1CCc2ccccc21 (centres undefined),2.6%
22,COc1cccc(-c2cc(C(=O)N3CCN(c4ncccn4)CC3)c3ccccc3n2)c1,-4.1%
23,O=C(C1Cc2ccccc2O1)N1CCCCC1 (centres undefined),-12.6%

row,SMILES,cytotoxicity
1,CCSC(SCC)[C@H](O)[C@@H](O)[C@H](O)[C@H](O)CO,11.2%
2,CCOc1ccc(NS(=O)(=O)c2ccc(SC)cc2)cc1,7.2%
3,CC(C)COC(=O)C(N)C(C(=O)OCC(C)C)c1ccccc1 (centres undefined),-6.4%
4,O=C(O)c1[nH]c2ccc(Cl)cc2c1CC(=O)N1CCN(C(=O)c2ccco2)CC1,-1%
5,CC(=O)Nc1ccc(S(=O)(=O)N2CCC(c3nc4ccccc4[nH]3)CC2)cc1,6.7%
6,CCCc1nc(NC2CCCCC2)c(C#N)c2c1COC(C)(C)C2,-4.4%
7,Cc1ccc(N=c2oc3cc(O)ccc3cc2C(N)=O)cc1,3.9%
8,Cc1ccc(S(=O)(=O)N2CCC(C(=O)Nc3nnc(COc4ccccc4)s3)CC2)cc1,-3.6%
9,CN1CCN(Cc2cc(COCc3ccccc3)c3cccnc3c2O)CC1,-9.2%
10,COCCCn1c(=S)[nH]c2ccc(N3CCOCC3)cc2c1=O,-10.8%
11,CCOC(=O)c1ccccc1NC(=O)Cn1c(-c2nonc2N)nc2ccccc21,67.8% (active)
12,C/C(=N\O)c1c(C)c2ccccc2n1C,-0.6%
13,CCOc1ccccc1NC(=O)CN(c1nccs1)S(=O)(=O)c1ccc(N)cc1,-20.7%
14,CN(Cc1cccs1)C(=O)COc1ccc(-c2nnco2)cc1,-5.5%
15,CCOc1ccc(S(=O)(=O)Nc2cc(Cl)ccc2O)cc1,67.2% (active)
16,Cc1csc(NC(=O)CSc2nc(C)nc3c2c(=O)n(C)c(=O)n3C)n1,-1.2%
17,O=C(NCc1ccccn1)c1ccc(COc2ccc(Cl)cc2)o1,4.2%
18,Cn1cc(C(=O)NCCN2CCN(c3cccc(Cl)c3)CC2)c2c3ccccc3n(C)c2c1=O,-12.1%
19,Cc1ccc(SC/C(O)=C(\C#N)c2nc3ccccc3s2)cc1,79.2% (active)
20,CC1=C(C(=O)OCc2ccccc2)C(c2ccco2)C2=C(CC(C)(C)CC2=O)N1 (centres undefined),22.7%
21,COc1ccc(-c2ccc(SCC(=O)NCc3ccco3)nn2)cc1,-13.7%
22,CSc1nc(N)nc(SCC(=O)c2ccccc2)c1C#N,13.7%
23,COn1cnnc1-c1ccccc1,-8.8%

row,SMILES,cytotoxicity
1,COc1cc(NC(=O)c2ccco2)ccc1NC(=O)c1ccccc1Cl,2.8%
2,Cc1cccc(C(=O)OCc2cc3ccccc3[nH]c2=O)c1,8.5%
3,O=C(CSc1ccc2nnc(-c3ccccc3)n2n1)N1CCN(c2ccccc2)CC1,-3.5%
4,CCCCCCOC(=O)C(C#N)c1nc2ccccc2nc1N1CCN(CC)CC1 (centres undefined),12.4%
5,CCOc1ccc(NC(=O)c2ccccc2NC(=O)CN2CCN(C(C)=O)CC2)cc1,-0.6%
6,COCCN(CCOC)S(=O)(=O)c1ccc(C(=O)Nc2nnc(C)o2)cc1,-6.2%
7,CCS(=O)(=O)N1Cc2ccccc2CC1C(=O)Nc1nc2ccccc2[nH]1 (centres undefined),6.5%
8,COc1cccc(NC(=O)C2CCCN2C(=O)Nc2cccc(F)c2)c1 (centres undefined),9.8%
9,CCC(C)C(NC(=O)C1CCC(C)CC1)C(=O)NC(C(=O)OC)C(C)C (centres undefined),-5.2%
10,O=C(C1COc2ccccc2O1)N1CCN(c2ccc(F)cc2)CC1 (centres undefined),-9%
11,c1ccc2c(Cn3ccnc3)c[nH]c2c1,-14%
12,O=C(NCc1ccc(F)cc1)c1noc2c1CCCC2,-10.3%
13,O=C(NC1CCCCC1)c1ccc(S(=O)(=O)NCc2ccco2)cc1,-1.9%
14,COC(=O)c1ccc(Oc2cc(C)nc(-n3nc(C)cc3C)n2)cc1,54.2% (active)
15,COc1ccc(N(C(=O)CNC(=O)c2ccco2)C(C(=O)NC2CCCCC2)c2ccco2)cc1 (centres undefined),-2.6%
16,CC(=O)[C@@H]1[C@@H]2C(=O)N(Cc3ccccc3)C(=O)[C@@H]2C2c3ccccc3C=CN21 (some centres undefined),3.9%
17,CCN(C)c1ccc(/C=N\n2nnnc2N)cc1,51.3% (active)
18,Cc1ccc(-c2csc3nc(C)n(-n4c(C)ccc4C)c(=O)c23)o1,10.1%
19,Cc1ccc(-c2csc(N3CCC(NS(=O)(=O)c4ccc5c(c4)OCCO5)CC3)n2)cc1,54.6% (active)
20,Cc1ccc(C)c(CN2C(=O)C3(OCCCO3)c3ccccc32)c1,-1.3%
21,Cn1c(SC2=CS(=O)(=O)c3ccccc32)nc2ccccc21,49.6%
22,S=C1SCN(CCN2CCOCC2)CN1Cc1ccccc1,60.6% (active)
23,CCCCCC(=O)Nc1ccc(Cl)cn1,-14.3%
